We go through 39 sequences from publication PMC11006913.

HOXC10 (Homo sapiens, UniProt Q9NYD6 254-340, K271E), sequence (Q9NYD6 254-340 K271E): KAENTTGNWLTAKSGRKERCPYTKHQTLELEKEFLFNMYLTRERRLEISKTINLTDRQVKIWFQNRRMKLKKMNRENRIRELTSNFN

In one assay the target is HOXC10 (Homo sapiens, UniProt Q9NYD6 254-340). The assay can be described thus: PBM; 200 nM protein, PBS. Conditions: dsDNA, one strand shown.
HOXC10 (Homo sapiens, UniProt Q9NYD6 254-340), sequence (Q9NYD6 254-340): as the sequence (Q9NYD6 254-340 K271E) above, with E18K counted along it
Regarding AAAGCGGG, the binding signal was 9.98 upbm affinity estimate (log intensity, higher = more binding, comparable within an allelic series).
For AGATAATG, the binding signal was 11.3 upbm affinity estimate (log intensity, higher = more binding, comparable within an allelic series).
Same read-out and setting: to TTGGCCAA belongs 9.97 upbm affinity estimate (log intensity, higher = more binding, comparable within an allelic series); to CTTTCTTC, 9.98 upbm affinity estimate (log intensity, higher = more binding, comparable within an allelic series); to CGTGAATA, 10.7 upbm affinity estimate (log intensity, higher = more binding, comparable within an allelic series).
Regarding GCGGTGCC, the binding signal was 10 upbm affinity estimate (log intensity, higher = more binding, comparable within an allelic series).
Consider AGCAGGGC, for which the binding signal was 10.1 upbm affinity estimate (log intensity, higher = more binding, comparable within an allelic series).
On to AGCTGGGC, for which the binding signal is 10 upbm affinity estimate (log intensity, higher = more binding, comparable within an allelic series).
For the sequence GCGACGAC, the binding signal was 10.1 upbm affinity estimate (log intensity, higher = more binding, comparable within an allelic series).
On to GGCGCAAA, for which the binding signal was 10.1 upbm affinity estimate (log intensity, higher = more binding, comparable within an allelic series).
In the case of CTCAGGAA, the binding signal is 10.1 upbm affinity estimate (log intensity, higher = more binding, comparable within an allelic series).
As for ATACTATA, the binding signal is 11.1 upbm affinity estimate (log intensity, higher = more binding, comparable within an allelic series).
For the sequence AGGCTTCC, the binding signal is 10.1 upbm affinity estimate (log intensity, higher = more binding, comparable within an allelic series).
Consider CCTTGCGA, for which the binding signal was 10 upbm affinity estimate (log intensity, higher = more binding, comparable within an allelic series).
On to CTCGGGAA, for which the binding signal was 10.1 upbm affinity estimate (log intensity, higher = more binding, comparable within an allelic series).
For CTCCTCTC, the binding signal was 10 upbm affinity estimate (log intensity, higher = more binding, comparable within an allelic series).
As for AACATTAT, the binding signal was 11.6 upbm affinity estimate (log intensity, higher = more binding, comparable within an allelic series).
Still for that read-out and setting: to AATCATCA belongs 10.9 upbm affinity estimate (log intensity, higher = more binding, comparable within an allelic series); to AGCTCTGC, 9.99 upbm affinity estimate (log intensity, higher = more binding, comparable within an allelic series); to AGGAGTGG, 9.97 upbm affinity estimate (log intensity, higher = more binding, comparable within an allelic series).
As to ATACTAAT, the binding signal is 11.3 upbm affinity estimate (log intensity, higher = more binding, comparable within an allelic series).
Turning to CAGAGGGA, the binding signal is 10.1 upbm affinity estimate (log intensity, higher = more binding, comparable within an allelic series).
On to ATTACAGG, for which the binding signal was 11.1 upbm affinity estimate (log intensity, higher = more binding, comparable within an allelic series).
Regarding CCCGAGAC, the binding signal is 9.98 upbm affinity estimate (log intensity, higher = more binding, comparable within an allelic series).
As to ATGTCATA, the binding signal is 11.1 upbm affinity estimate (log intensity, higher = more binding, comparable within an allelic series).
Turning to CGAGGAGC, the binding signal was 9.97 upbm affinity estimate (log intensity, higher = more binding, comparable within an allelic series).
On to CCGGTGAC, for which the binding signal is 10 upbm affinity estimate (log intensity, higher = more binding, comparable within an allelic series).
On the same count and under the same terms, to GACTGGGC belongs 9.98 upbm affinity estimate (log intensity, higher = more binding, comparable within an allelic series).
For AGCTTCTG, the binding signal is 10.1 upbm affinity estimate (log intensity, higher = more binding, comparable within an allelic series).
Take ATGTGCTA: the binding signal is 10.7 upbm affinity estimate (log intensity, higher = more binding, comparable within an allelic series).
Turning to ACGAAGCT, the binding signal was 10 upbm affinity estimate (log intensity, higher = more binding, comparable within an allelic series).
As to ATATCAGG, the binding signal is 10.6 upbm affinity estimate (log intensity, higher = more binding, comparable within an allelic series).
AATAATAG: the binding signal was 11.5 upbm affinity estimate (log intensity, higher = more binding, comparable within an allelic series).
As for ATAACACC, the binding signal was 11.1 upbm affinity estimate (log intensity, higher = more binding, comparable within an allelic series).
On the same count and under the same terms, the figure for CCGACTCG is 10.1 upbm affinity estimate (log intensity, higher = more binding, comparable within an allelic series); for GCTCCCGA it is 9.93 upbm affinity estimate (log intensity, higher = more binding, comparable within an allelic series).
As for GCATATAA, the binding signal is 11.4 upbm affinity estimate (log intensity, higher = more binding, comparable within an allelic series).
As for CTAGCCAG, the binding signal is 10.1 upbm affinity estimate (log intensity, higher = more binding, comparable within an allelic series).
CCGAACTC: the binding signal was 9.95 upbm affinity estimate (log intensity, higher = more binding, comparable within an allelic series).

A further assay has as its target HOXC10 (Homo sapiens, UniProt Q9NYD6 254-340, K271E). The assay can be described thus: PBM; 200 nM protein, PBS. Conditions: dsDNA, one strand shown.
In the case of AAAGCGGG, the binding signal was 10.1 upbm affinity estimate (log intensity, higher = more binding, comparable within an allelic series).
For AGATAATG, the binding signal was 11.2 upbm affinity estimate (log intensity, higher = more binding, comparable within an allelic series).
Turning to TTGGCCAA, the binding signal was 9.93 upbm affinity estimate (log intensity, higher = more binding, comparable within an allelic series).
Regarding CTTTCTTC, the binding signal is 10.1 upbm affinity estimate (log intensity, higher = more binding, comparable within an allelic series).
Take CGTGAATA: the binding signal was 10.7 upbm affinity estimate (log intensity, higher = more binding, comparable within an allelic series).
For GCGGTGCC, the binding signal is 10 upbm affinity estimate (log intensity, higher = more binding, comparable within an allelic series).
For the sequence AGCAGGGC, the binding signal was 10.1 upbm affinity estimate (log intensity, higher = more binding, comparable within an allelic series).
As for AGCTGGGC, the binding signal is 10 upbm affinity estimate (log intensity, higher = more binding, comparable within an allelic series).
In the case of GCGACGAC, the binding signal is 10 upbm affinity estimate (log intensity, higher = more binding, comparable within an allelic series).
Turning to GGCGCAAA, the binding signal is 10.1 upbm affinity estimate (log intensity, higher = more binding, comparable within an allelic series).
As for CTCAGGAA, the binding signal was 10 upbm affinity estimate (log intensity, higher = more binding, comparable within an allelic series).
On to ATACTATA, for which the binding signal is 11 upbm affinity estimate (log intensity, higher = more binding, comparable within an allelic series).
On the same count and under the same terms, to AGGCTTCC belongs 10.1 upbm affinity estimate (log intensity, higher = more binding, comparable within an allelic series); to CCTTGCGA, 10.1 upbm affinity estimate (log intensity, higher = more binding, comparable within an allelic series); to CTCGGGAA, 10 upbm affinity estimate (log intensity, higher = more binding, comparable within an allelic series).
Consider CTCCTCTC, for which the binding signal was 10 upbm affinity estimate (log intensity, higher = more binding, comparable within an allelic series).
In the case of AACATTAT, the binding signal is 11.3 upbm affinity estimate (log intensity, higher = more binding, comparable within an allelic series).
Take AATCATCA: the binding signal was 10.9 upbm affinity estimate (log intensity, higher = more binding, comparable within an allelic series).
On the same count and under the same terms, to AGCTCTGC belongs 9.97 upbm affinity estimate (log intensity, higher = more binding, comparable within an allelic series); to AGGAGTGG, 9.99 upbm affinity estimate (log intensity, higher = more binding, comparable within an allelic series); to ATACTAAT, 11.2 upbm affinity estimate (log intensity, higher = more binding, comparable within an allelic series).
Turning to CAGAGGGA, the binding signal is 10.1 upbm affinity estimate (log intensity, higher = more binding, comparable within an allelic series).
On to ATTACAGG, for which the binding signal was 10.9 upbm affinity estimate (log intensity, higher = more binding, comparable within an allelic series).
For CCCGAGAC, the binding signal was 9.98 upbm affinity estimate (log intensity, higher = more binding, comparable within an allelic series).
Still for that read-out and setting: the figure for ATGTCATA is 11.1 upbm affinity estimate (log intensity, higher = more binding, comparable within an allelic series); for CGAGGAGC it is 9.97 upbm affinity estimate (log intensity, higher = more binding, comparable within an allelic series).
CCGGTGAC: the binding signal was 10 upbm affinity estimate (log intensity, higher = more binding, comparable within an allelic series).
Regarding GACTGGGC, the binding signal was 10 upbm affinity estimate (log intensity, higher = more binding, comparable within an allelic series).
As to AGCTTCTG, the binding signal is 10 upbm affinity estimate (log intensity, higher = more binding, comparable within an allelic series).
ATGTGCTA: the binding signal was 10.7 upbm affinity estimate (log intensity, higher = more binding, comparable within an allelic series).
Still for that read-out and setting: to ACGAAGCT belongs 10.1 upbm affinity estimate (log intensity, higher = more binding, comparable within an allelic series).
Consider ATATCAGG, for which the binding signal was 10.7 upbm affinity estimate (log intensity, higher = more binding, comparable within an allelic series).
Take AATAATAG: the binding signal was 11.2 upbm affinity estimate (log intensity, higher = more binding, comparable within an allelic series).
For ATAACACC, the binding signal was 10.8 upbm affinity estimate (log intensity, higher = more binding, comparable within an allelic series).
Turning to CCGACTCG, the binding signal was 10.1 upbm affinity estimate (log intensity, higher = more binding, comparable within an allelic series).
For the sequence GCTCCCGA, the binding signal is 10.1 upbm affinity estimate (log intensity, higher = more binding, comparable within an allelic series).
With GCATATAA, the binding signal was 11.2 upbm affinity estimate (log intensity, higher = more binding, comparable within an allelic series).
Same read-out and setting: the figure for CTAGCCAG is 10.1 upbm affinity estimate (log intensity, higher = more binding, comparable within an allelic series).
Same read-out and setting: the figure for CCGAACTC is 10 upbm affinity estimate (log intensity, higher = more binding, comparable within an allelic series).
